Assay results reported in the supplement of paper PMC4166925.
± gives the standard deviation of the averaged measurements. Over roughly 33,000 sequences, “E-score (dimensionless, -0.5 to 0.5)” has its median near -0.046; the highest 2% begin near 0.36. The full list was thinned out, with the highest values kept by preference.

What follows are sequences tested on T1, SpTbr T-box DNA-binding domain (GST fusion) (assay: PBM E-score of 8-mer (E-score (dimensionless, -0.5 to 0.5)); Tbr is Tbrain of the sea star Patiria miniata (Pm) or the sea urchin Strongylocentrotus purpuratus (Sp); higher = stronger binding preference). Details: the construct has about 5 more residues each side.
T1 sequence: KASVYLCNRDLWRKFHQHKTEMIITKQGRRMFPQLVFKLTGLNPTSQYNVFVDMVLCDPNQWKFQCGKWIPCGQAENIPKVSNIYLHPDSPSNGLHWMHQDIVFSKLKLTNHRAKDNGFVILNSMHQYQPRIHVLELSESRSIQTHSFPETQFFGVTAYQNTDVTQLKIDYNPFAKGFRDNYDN
Procedure: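 Universal protein-binding microarray (Agilent AMADID 016060, 60-bp probes with a 35-bp variable region) incubated with 200 nM GST-fused Strongylocentrotus purpuratus Tbr T-box DNA-binding domain (residues 362-554) in PBS pH 7.5. Scored for every ungapped 8-mer (given with its reverse complement) as E-score (range -0.5 to 0.5; >0.45 counts as bound) and Z-score of median probe intensity. Two replicate arrays (datasets 1 and 2).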
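Further: protein at 200 nM in PBS on universal double-stranded arrays.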

In order of falling “PBM E-score of 8-mer” value:
1. ACACCTCC  0.4854 ± 0.0043
2. CACACCTA  0.4806 ± 0.0011
3. AACACCTC  0.481 ± 0.0063
4. ACACCTCG  0.4804 ± 0.0036
5. ACACCTCT  0.479 ± 0.0083
6. ACACCTCA  0.4607 ± 0.0039
7. AACACCTA  0.4609 ± 0.0024
8. GTGTTAAC  0.4543 ± 0.0026
9. CTCACACA  0.438 ± 0.0081
10. GTGCTAAC  0.432 ± 0.012
11. AGGTGATA  0.428 ± 0.015
12. ATCACGCC  0.403 ± 0.0051
13. ACACTTAT  0.402 ± 0.0068
14. GTGTTATA  0.4 ± 0.034
15. ACACTTAC  0.4 ± 0.024
16. CTCACGCC  0.397 ± 0.039
17. GCACCTCC  0.396 ± 0.013
18. GTGTTAAA  0.395 ± 0.026
19. AGGTGATG  0.3942 ± 0.0033
20. CTCGCGAA  0.389 ± 0.012
21. GCGCTAAC  0.388 ± 0.007
22. TCACCTCA  0.387 ± 0.0086
23. CACCTAAC  0.387 ± 0.018
24. GTGCTAAA  0.384 ± 0.026
25. GTGTTAGA  0.384 ± 0.0066
26. ACACTTAG  0.383 ± 0.038
27. CACCTAAG  0.383 ± 0.019
28. TACACCTA  0.377 ± 0.0086
29. CTCACGCA  0.375 ± 0.022
30. GCGTTAAC  0.374 ± 0.011
31. ACGCCTCG  0.373 ± 0.019
32. GTCGCGAA  0.372 ± 0.025
33. GTGTTGGA  0.367 ± 0.0068
34. ATCGCGAA  0.367 ± 0.032
35. ATCGCGAT  0.364 ± 0.011
36. GTCGCGAC  0.362 ± 0.019
37. TTCGCGAA  0.3584 ± 0.0003
38. ATCACGCG  0.357 ± 0.012
39. GCACCTCA  0.343 ± 0.02
40. GCGCTAAA  0.338 ± 0.014
41. ACACTTAA  0.336 ± 0.027
42. ACGCCTCA  0.331 ± 0.01
43. CCACCTCC  0.324 ± 0.0077
44. CTGCTAAC  0.321 ± 0.029
45. CACCTAAA  0.3188 ± 0.00098
46. CTGTTAAC  0.312 ± 0.028
47. CTCGCGAC  0.311 ± 0.025
48. AAGGCGCT  0.306 ± 0.035
49. AGTTAGCG  0.304 ± 0.0085
50. ACGCCTCT  0.30412 ± 0.00015
51. AACACCGC  0.299 ± 0.018
52. CGTGTAAA  0.296 ± 0.027
53. GAAAGTGA  0.293 ± 0.039
54. CTCTTCAC  0.292 ± 0.018
55. CACACCGA  0.291 ± 0.036
56. CTCGCGAG  0.284 ± 0.03
57. CCCACCTA  0.282 ± 0.013
58. GTCACGCA  0.279 ± 0.017
59. AACAAGGT  0.271 ± 0.009
60. ATCGCGAC  0.271 ± 0.036
61. ACGTTAAC  0.255 ± 0.013
62. ATCGCGAG  0.255 ± 0.0054
63. GGGTGATA  0.253 ± 0.0088
64. ACGCCGGC  0.242 ± 0.0047
65. CTCGCTAA  0.232 ± 0.043
66. CTGTTAAA  0.231 ± 0.041
67. CCGTTAAC  0.228 ± 0.007
68. CCACCTCG  0.228 ± 0.019
69. AACACCGA  0.228 ± 0.03
70. AGTAGCGC  0.224 ± 0.014
71. GCACTTAC  0.208 ± 0.017
72. ATCACGCA  0.19 ± 0.026
73. TTGTTAAA  0.184 ± 0.12
74. ATGTTAAC  0.182 ± 0.097
75. CTTACGCC  0.177 ± 0.0022
76. CCACCTCA  0.172 ± 0.067
77. CCCACGCC  0.163 ± 0.014
78. CCACTTAC  0.161 ± 0.0085
79. CCGCTAAC  0.16 ± 0.031
80. AGGTAGCG  0.143 ± 0.04
81. CTGTTATA  0.137 ± 0.071
82. ATCGCGTA  0.13 ± 0.024
83. GTCACAAA  0.125 ± 0.032
84. TTCGCCAA  0.124 ± 0.054
85. TACACCGA  0.118 ± 0.1
86. AGGTGATC  0.116 ± 0.085
87. ACTCTTCG  0.113 ± 0.071
88. CGGTGATA  0.111 ± 0.0075
89. CTGTTAGA  0.11 ± 0.12
90. TTGCTAAA  0.109 ± 0.08
91. GAAGTCGA  0.107 ± 0.051
92. CTGCCAAG  0.105 ± 0.03
93. AGACCTCA  0.1 ± 0.022
94. CTTACGCA  0.0993 ± 0.0077
95. CGGCGATA  0.094 ± 0.028
96. ATCGCAAA  0.0887 ± 0.0029
97. ACAACCAT  0.0868 ± 0.041
98. ACTTTCAA  0.0855 ± 0.0062
99. ACGTGATG  0.0808 ± 0.05
100. GTCGAGCA  0.0707 ± 0.028
101. CTGTTGGA  0.0702 ± 0.044
102. TACACCAA  0.0641 ± 0.095
103. AAAGCGCT  0.0608 ± 0.028
104. ACGCTCAG  0.0449 ± 0.0089
105. CTGCTAAA  0.0425 ± 0.15
106. ATTGTGGA  0.0374 ± 0.11
107. ATGCTAAC  0.0372 ± 0.018
108. TGACCTCA  0.0321 ± 0.076
109. AAACCTCG  0.0284 ± 0.048
110. CCACTGCG  0.0281 ± 0.049
111. ATAGATCG  0.0137 ± 0.011
112. CCCTATCA  0.0101 ± 0.042
113. AAGACCTC  0.00991 ± 0.032
114. ACCTCCCT  0.00833 ± 0.034
115. CCAGCCGG  -0.00031 ± 0.015
116. GAGCAGTA  -0.00784 ± 0.039
117. CACGGTTA  -0.0116 ± 0.056
118. CCTACTAA  -0.0157 ± 0.06
119. ATACCTCC  -0.0183 ± 0.066
120. ACCCGAAC  -0.0199 ± 0.021
121. TGAAACCA  -0.0205 ± 0.016
122. AACCTAAC  -0.0237 ± 0.04
123. CCACTTAG  -0.0238 ± 0.042
124. GGTAGACA  -0.025 ± 0.028
125. CACAGCAG  -0.0256 ± 0.044
126. ACTCTTAT  -0.0294 ± 0.038
127. ATGTTGGA  -0.0349 ± 0.065
128. CAATAGAC  -0.0363 ± 0.07
129. CCTAGGCC  -0.0372 ± 0.013
130. CGAGCACA  -0.0373 ± 0.063
131. ACCCTTGA  -0.0396 ± 0.029
132. CTGTGGTC  -0.0438 ± 0.0053
133. TGCATCAA  -0.0456 ± 0.044
134. AGGTTGAT  -0.0456 ± 0.014
135. GGAGGGTA  -0.0485 ± 0.045
136. ATATAGGC  -0.0504 ± 0.058
137. CCCAACGG  -0.055 ± 0.1
138. TAACCTGA  -0.0659 ± 0.025
139. ATTTAAAT  -0.06656 ± 0.00039
140. AAAAAAGT  -0.074 ± 0.11
141. ACTTAAGT  -0.0767 ± 0.13
142. CCCTTACG  -0.0777 ± 0.068
143. GCCTGCAA  -0.0777 ± 0.016
144. ATGTTATA  -0.0933 ± 0.013
145. AGCAAAAT  -0.0958 ± 0.067
146. ACTCTTAG  -0.106 ± 0.0089
147. AGTTGGCC  -0.112 ± 0.0038
148. CGGGGGAC  -0.117 ± 0.088
149. AGAGCAAT  -0.132 ± 0.0051
150. AACCTAAG  -0.133 ± 0.0067
151. ATGTTAGA  -0.136 ± 0.095
152. TAACCTCA  -0.153 ± 0.018
153. CGGCCGAA  -0.16 ± 0.027
154. CCTAACCG  -0.163 ± 0.039
155. CCCCTAAG  -0.17 ± 0.067
156. ATGCGCTC  -0.175 ± 0.02
157. GTGCTCTA  -0.178 ± 0.029
158. GGCAGGGA  -0.182 ± 0.062
159. GAACGAGC  -0.187 ± 0.063
160. AGGCCTAT  -0.196 ± 0.034
161. CAATTGAG  -0.2 ± 0.036
162. GACCATAC  -0.206 ± 0.012
163. ATATTAAT  -0.209 ± 0.078
164. AGGACTAT  -0.234 ± 0.035
165. ATTAAGAA  -0.254 ± 0.043
166. AGGGGGAT  -0.262 ± 0.033
167. CAAGAACG  -0.267 ± 0.011
168. AGTCTGGG  -0.278 ± 0.029
169. AGACCTCT  -0.281 ± 0.035
170. AAACCTCT  -0.292 ± 0.061
171. AAGGGGCA  -0.297 ± 0.042
172. GGACCTCC  -0.327 ± 0.017
